Assay [1] is described as follows: A549 cell viability effects, profiling panel, calcein-AM fluorescence, 48 h, basal (AID 1162). Conditions: higher = more signal.
Assay [2] is described as follows: adipocyte viability effects, profiling panel, cell-based, 3T3-L1 adipocytes, calcein-AM fluorescence, 48 h, basal (AID 1163). To be noted: 3T3-L1 adipocytes viability, higher = more signal.
Assay [3] can be described thus: HepG2 cell viability effects, profiling panel, calcein-AM fluorescence, 48 h, basal (AID 1164). Conditions: higher = more signal.
Assay [4] is described as follows: MM1S cell viability effects, profiling panel, calcein-AM fluorescence, 48 h, basal (AID 1165).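 Also: viability of MM1S multiple myeloma cells under basal unstimulated conditions.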 To be noted: higher = more signal.
A short description of assay [5]: basal RPMI8226 viability, no added stimulus, profiling panel, cell-based, calcein-AM fluorescence, 48 h, PK04 Diversity Set (AID 1166).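 Also: cells grown under basal conditions without added stimulus.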 Conditions: RPMI8226 myeloma viability, higher = more signal.
A short description of assay [6]: basal HepG2 mitochondrial membrane potential changes, profiling panel, cell-based, JC-1 fluorescence, 24 h, 100 nL compound (AID 1167). Conditions: higher = more signal.
The nature of assay [7]: basal 3T3-L1 adipocyte mitochondrial potential changes, profiling panel, cell-based, JC-1 fluorescence, 3T3-L1 adipocytes, 24 h, 100 nL compound (AID 1168). To be noted: JC-1 mitochondrial fluorescence, higher = more signal, called active from +8 up or from −8 down.
Assay [8] is described as follows: basal RPMI8226 mitochondrial membrane potential changes, profiling panel, cell-based, JC-1 fluorescence, 24 h, 100 nL compound (AID 1169). Conditions: RPMI8226 myeloma, JC-1 mitochondrial potential fluorescence, higher = more signal.
Assay [9] can be described thus: basal MM1S mitochondrial membrane potential changes, profiling panel, cell-based, JC-1 fluorescence, 24 h, 100 nL compound (AID 1170). To be noted: higher = more signal.
Assay [10] is described as follows: A549 lung cancer cell viability effects, profiling panel, resazurin fluorescence, 24 h, PK04 Diversity Set (AID 1171). Conditions: higher = more signal, called active from +8 up or from −8 down.

The source made the active and inactive calls.

The text below walks through data of PubChem BioAssay.
Also: test concentration not given here.

For `C[N+](C)(C)CCCCCCNC(=O)[C@@H]1C[C@@H]2C(=O)N3CCC[C@H]3C(=O)N2[C@@H]1c1cccc(OCCO)c1`, the z-score was -0.465 in assay [1]; -0.0317 in assay [2]; -1.92 in [3]; 0.826 in assay [4]; 0.844 in [5]; -1.08 in assay [6]. For the same molecule, the z-score in assay [7] is 0.217 (inactive); in assay [8] it was -0.00411; in [9], -1.03; in [10] it was 1.12 (inactive).

In the case of `N#Cc1ccc(NN2C(C(O)c3cc(C(F)(F)F)cc(C(F)(F)F)c3)C=CC3C(=O)N(c4ccccc4)C(=O)C32)cc1` (stereo not given), the z-score was -0.676 in assay [1]; -0.461 in assay [2]; -1.22 in assay [3]; -1.45 in [4]; -3.8 in assay [5]; -2.78 in assay [6]. The z-score in [7] is -0.189 (inactive); in assay [8] it was -0.754; in assay [9], 0.0337; in assay [10], -0.557 (inactive).

Take `c1ccc(C2NCCc3c2[nH]c2ccccc32)cc1` (stereo not given): the z-score was -0.479 in [1]; 0.381 in assay [2]; -0.704 in assay [3]; -0.402 in assay [4]; -0.742 in assay [5]; -2.18 in assay [6]. Besides, the z-score in assay [7] was -0.424 (inactive); in [8], 0.0801; in assay [9] it was 0.299; in assay [10], 0.272 (inactive).

Regarding `COc1ccc(OC[C@H]2Cc3c(-c4ccccc4)nc4c(c3CO2)CN(CCOc2ccccc2)CC4)cc1`, the z-score in [1] is 0.823; in [2] it was 1.04; in assay [3], 0.562; in assay [4], -2.69; in assay [5], -1.81; in assay [6] it was 3.51. The z-score in assay [7] was 0.367 (inactive); in assay [8], -0.177; in assay [9], 0.656; in [10], -0.634 (inactive).

`CO[C@H]1O[C@H](CO)[C@@H](OC(=O)Nc2ccc3c(c2)OCO3)[C@H](OC(=O)Nc2ccccc2-c2ccccc2)[C@@H]1OC(=O)Nc1ccccc1-c1ccccc1`: the z-score was -0.89 in assay [1]; -0.0426 in [2]; -0.251 in assay [3]; -0.624 in assay [4]; -0.775 in [5]; -0.121 in [6]. Also, the z-score is 1.34 (inactive) in [7], -1.11 in [8], 0.481 in assay [9] and -1 (inactive) in assay [10].

With `COc1ccccc1CN1C(=O)c2ccccc2[C@@H](C(=O)NCC(F)(F)F)[C@@H]1c1ccc(CO)cc1`, the z-score in [1] is 1.4; in assay [2] it was -0.467; in assay [3], 1.67; in [4], -0.127; in assay [5], 1.04; in assay [6] it was 1.62. The z-score is 0.913 (inactive) in assay [7], 0.28 in assay [8], -0.684 in assay [9] and 0.633 (inactive) in assay [10].

In the case of `CC(C)[C@@H](OCc1ccccc1)[C@H](C)C=NOC[C@@H](C)[C@H](OCc1ccccc1)C(C)C`, the z-score in assay [1] is 0.243; in assay [2] it was -0.231; in [3] it was -0.661; in assay [4], 0.27; in [5] it was 0.0507; in [6], -0.245. The z-score in [7] was -0.149 (inactive); in assay [8], 0.0367; in assay [9], -0.0858; in assay [10], -0.689 (inactive).

Take `COc1ccc(-c2nc3c(c4c2C[C@H](C)OC4)CN(CCC(C)C)CC3)cc1`: the z-score was 0.537 in [1]; -0.49 in assay [2]; 0.443 in assay [3]; 0.508 in [4]; -0.234 in [5]; 1.7 in [6]. The z-score in assay [7] is -0.613 (inactive); in assay [8] it was 0.0911; in assay [9], -0.685; in assay [10] it was -0.0598 (inactive).

For `O=C1C2C=CC(C(O)c3ccc([N+](=O)[O-])cc3)N(Nc3ccc([N+](=O)[O-])cc3)C2C(=O)N1c1ccccc1` (stereo not given), the z-score in assay [1] is -0.682; in assay [2] it was -1.1; in assay [3], 0.0069; in assay [4] it was -0.0432; in assay [5], -1.81; in assay [6] it was -2.27. Moreover, the z-score in assay [7] was -2.73 (inactive); in assay [8], -1.01; in assay [9] it was -1.48; in assay [10], -0.402 (inactive).

With `O=C1C[C@@H](O)[C@@H](O)[C@@H]2[C@@H]3C(=O)N(Cc4ccc5c(c4)OCO5)C(=O)[C@@H]3CC[C@@H]12`, the z-score in assay [1] is 0.254; in [2], 0.797; in [3], 0.0538; in assay [4] it was 0.339; in [5] it was -0.205; in assay [6] it was -0.32. Moreover, the z-score was -0.409 (inactive) in assay [7], -0.893 in [8], 0.358 in assay [9] and -0.14 (inactive) in [10].

Take `CCc1cc2c(nc1CC)CCN(CCC(C)=NOC[C@@H](O)[C@H]1O[C@@H]3OC(C)(C)O[C@@H]3[C@H]1O)C2`: the z-score in assay [1] is 0.719; in [2] it was 0.879; in assay [3], 1.09; in [4], -1.1; in assay [5] it was -0.531; in assay [6], 0.244. Also, the z-score was -1.1 (inactive) in [7], 0.527 in assay [8], -0.162 in [9] and -0.0919 (inactive) in assay [10].

`CCc1cccc(NC(=O)O[C@H]2[C@H](OC(=O)Nc3ccc4c(c3)OCO4)[C@@H](OC(=O)Nc3ccc4c(c3)OCO4)[C@@H](OC)O[C@@H]2CO)c1`: the z-score in assay [1] is -1.1; in assay [2], 0.29; in [3] it was -1.66; in assay [4], -1.33; in assay [5], -0.976; in assay [6], 0.0535. In addition, the z-score in [7] is 0.892 (inactive); in assay [8], -0.806; in [9], -0.503; in assay [10], 0.735 (inactive).

For the molecule `COc1ccc(CCNC(=O)[C@@H]2c3ccccc3C(=O)N(c3ccc(C)cn3)[C@H]2c2ccc(CO)cc2)cc1`, the z-score in assay [1] is -0.174; in [2] it was 0.821; in assay [3], -0.513; in assay [4], -0.243; in [5], -0.194; in [6], -0.814. The z-score in assay [7] is -0.195 (inactive); in assay [8], 0.671; in assay [9], 0.634; in assay [10] it was 0.689 (inactive).
